From PubChem
Pf Dd2 growth: inhibitors of Plasmodium falciparum Dd2 growth; P. falciparum Dd2 growth, SYBR Green, 72 h; active compounds read low; AID 1159554; hit rate 2.3% among 94,000; activity change, % at 10 µM; in the data active = activity change below about -80%; inconclusive = no clear call, values can overlap the other calls
C diff growth: inhibitors of Clostridium difficile growth; growth activity, negative = inhibition, % at 16 µg/mL (by protocol); Clostridium difficile clinical isolate growth, OD600, 24 h; active compounds read low; hit rate 0.25% among 86,000;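 active = mean growth activity at or below -80% and every replicate also at or below -80%; inconclusive = mean at or below -80% but some replicate above -80%; inactive = mean growth activity above -80%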;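 also: 0% = DMSO wells and -100% = levofloxacin 16 µg/mL wells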
T cruzi growth-1: blocks T. cruzi growth in NIH3T3 culture. T. cruzi beta-gal in NIH3T3, GalScreen luminescence, 90 h. hit rate 5.9% among 77,000. inhibition, % at 8.34 µM;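 active = mean inhibition above about 93%, with at least 55% of replicates each passing it, limit read from the data, passing the limit was not always enough; inconclusive = only one of those two conditions holds; inactive = neither condition holds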
T cruzi growth-2: inhibitors of T. cruzi proliferation; inhibition, % at 8.35 µM; hit rate 72% among 5,600; AID 651739; T. cruzi beta-gal in NIH3T3, GalScreen luminescence, 90 h; shares compounds with T cruzi growth-1;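 active = mean replicate inhibition above about 95% and at least 55% of replicates individually reaching it, limit read from the data; inconclusive = only one of the two criteria is met; inactive = neither criterion is met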
T cruzi growth-3: blocks T. cruzi growth in NIH3T3 host cells; shares compounds with T cruzi growth-1; T. cruzi beta-gal in NIH3T3, GalScreen luminescence, 90 h; inhibition, % at 2.09 µM; hit rate 21% among 5,600; AID 651740;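 active = mean inhibition above about 95%, with at least 55% of replicates also reaching it, limit read from the data; inconclusive = meets just one of the two conditions; inactive = meets neither condition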;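 also: plate controls were neutral control median for no effect and positive control median for full effect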
NIH3T3 tox: kills mouse NIH/3T3 fibroblasts; shares compounds with T cruzi growth-1; NIH/3T3 viability, CellTiter-Glo ATP luminescence, 90 h; cytotoxicity (signal decrease), % at 8.35 µM; hit rate 14% among 5,600; AID 651742;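 active = mean signal decrease across replicates above about 35% based on untreated-well scatter, with enough replicates individually passing, limit read from the data; inconclusive = no rule stated though some were filed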;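 also: 0% = median of neutral control wells and 100% = median of positive control wells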
NIH3T3 tox 2: NIH/3T3 (mouse) viability loss; shares compounds with T cruzi growth-1; AID 651744; hit rate 56% among 5,600; NIH/3T3 viability, CellTiter-Glo ATP luminescence, 90 h; inhibition, % at 24.9 µM;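 active = mean loss of cell viability signal at or above a set limit, and enough replicates individually reaching it; inconclusive = meets only the mean limit or only the replicate share; inactive = meets neither condition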;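 also: 0% = median of neutral control wells and 100% = median of positive control wells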
* = called active by the depositor; ? = inconclusive; nt = not tested or not shown; ! = not active in a repeat. Only some compounds are listed: those with a hit (about 6.7% of all), similar ones and a draw of the others.

SMILES | Pf Dd2 growth | C diff growth | T cruzi growth-1 | T cruzi growth-2 | T cruzi growth-3 | NIH3T3 tox | NIH3T3 tox 2
CCCC#Cc1cnc2c(c1)C(=O)N([C@@H](C)CO)C[C@H](C)[C@@H](CN(C)C(=O)C1CCC1)O2 | -2 | 3 | 13 | nt | nt | nt | nt
O=C(NC[C@@H]1CC[C@@H]2[C@@H](CN2S(=O)(=O)c2ccccc2)O1)NC1CCCCC1 | 5 | -5 | nt | nt | nt | nt | nt
O=S(=O)(c1ccccc1F)N1CCCCN2[C@H](C1)[C@@H](c1ccc(-c3ccccc3)cc1)[C@@H]2CO | -60 | 5 | 69 | nt | nt | nt | nt
O=C(C[C@@H]1CC[C@@H]2[C@H](COC[C@H](O)CN2C(=O)C2CC2)O1)NCc1ccccc1Cl | 5 | 0 | 10 | nt | nt | nt | nt
COCC#Cc1ccc2c(c1)O[C@@H](CN(C)CC1CCCC1)[C@H](C)CN([C@H](C)CO)S2(=O)=O | -65 | 5 | 110* | 98* | 47 | 44* | 104*
C[C@@H]1CCCCO[C@H](CN(C)C(=O)Nc2cccc3ccccc23)[C@H](C)CN([C@@H](C)CO)C(=O)c2cc(NC(=O)Nc3ccc(F)cc3)ccc2O1 | -83* | 7 | 101* | 112* | 60 | -14 | -11
O=C(O)C[C@H]1C[C@@H]2c3cc(NC(=O)Nc4ccc(F)cc4)ccc3O[C@@H]2[C@@H](CO)O1 | 11 | 1 | -32 | nt | nt | nt | nt
COc1ccc2c3c(n(C)c2c1)[C@H](CO)NCC31CN(S(=O)(=O)c2ccc(C)cc2)C1 | -49 | -15 | nt | nt | nt | nt | nt
C[C@@H]1CCCCO[C@@H](CN(C)S(=O)(=O)c2ccc(Cl)cc2)[C@@H](C)CN([C@H](C)CO)C(=O)c2cc(NC(=O)CCCCCC(=O)Nc3ccccc3N)ccc2O1 | -78 | nt | 9 | nt | nt | nt | nt
C[C@@H]1CN([C@@H](C)CO)C(=O)Cc2cc(NS(=O)(=O)c3ccc(Cl)cc3)ccc2O[C@H]1CN(C)Cc1ccc(C(=O)Nc2ccccc2N)cc1 | -54 | 5 | 94 | nt | nt | nt | nt
O=C(Nc1ccccc1F)N[C@@H]1CC[C@H](CCNC(=O)C2CCC2)O[C@@H]1CO | 26 | 0 | nt | nt | nt | nt | nt
CN(C)C(=O)c1cccc(-c2ccc3c(c2)[C@@H]2[C@@H](CCN2C(=O)c2ccccc2F)[C@@H](CO)N3)c1 | -13 | -3 | 106* | 100* | 68 | 12 | 16
O=C(C[C@H]1C[C@@H]2c3cc(NS(=O)(=O)c4ccc(F)cc4)ccc3O[C@@H]2[C@H](CO)O1)NCc1ccc(Oc2ccccc2)cc1 | -32 | nt | 118* | 97* | 32 | -10 | 79*
C[C@@H]1CCCCO[C@H](CN(C)Cc2ccc3c(c2)OCO3)[C@@H](C)CN([C@@H](C)CO)C(=O)c2cc(NC(=O)Nc3ccc(F)cc3)ccc2O1 | -70 | 11 | 105* | 102* | 104* | 13 | 105*
C/C=C/c1ccc2c(c1)O[C@@H](CN(C)Cc1cncnc1)[C@@H](C)CN([C@@H](C)CO)S2(=O)=O | 7 | -2 | nt | nt | nt | nt | nt
O=C(Nc1ccccc1)N1C[C@H]2[C@@H](c3ccccc31)[C@@H](CO)N2C(=O)c1ccncc1 | 8 | 1 | 33 | nt | nt | nt | nt
C[C@H](CO)N1C[C@H](C)[C@@H](CN(C)Cc2ccc(Cl)c(Cl)c2)Oc2ccc(NC(=O)C3CC3)cc2CC1=O | -16 | 2 | 115* | 105* | 53 | 0 | 6
CO[C@H](CN(C)Cc1ccc(-c2ccccn2)cc1)[C@@H](C)CN(C(=O)Nc1ccc(F)cc1)[C@H](C)CO | -31 | nt | 90 | nt | nt | nt | nt
CCC(=O)Nc1ccc2c(c1)OC[C@H](C)N(Cc1ccccn1)C[C@@H](C)[C@@H](OC)CN(C)C2=O | -53 | nt | 6 | nt | nt | nt | nt
C[C@@H]1CN([C@H](C)CO)S(=O)(=O)c2ccc(-c3ccncc3)cc2O[C@H]1CN(C)Cc1ccccc1 | -59 | -5 | ? | 98* | 100* | 60* | 94*
COc1ccc(NC(=O)N(C)C[C@H]2OCCCC[C@@H](C)Oc3ccc(NC(=O)C4CCCCC4)cc3C(=O)N([C@@H](C)CO)C[C@H]2C)cc1 | -80 | -2 | 97* | 98* | 40 | -30 | -21
Cc1ccc(S(=O)(=O)N(C)C[C@@H]2Oc3ncc(C#CCC(C)C)cc3C(=O)N([C@H](C)CO)C[C@H]2C)cc1 | -66 | -6 | 122*! | 103* | 65 | 5 | 85*
OC[C@H]1[C@@H](c2ccc(C#CC3(O)CCCC3)cc2)[C@H]2CN(Cc3cccnc3)CCCCN21 | 23 | 0 | 103* | 49 | -43 | 2 | 4
COc1cccc(S(=O)(=O)N(C)C[C@@H]2Oc3cc(C#CCC(C)C)ccc3S(=O)(=O)N([C@H](C)CO)C[C@@H]2C)c1 | -78 | 36 | 68 | nt | nt | nt | nt
C[C@@H]1CN([C@H](C)CO)C(=O)c2cc(C#Cc3ccccc3F)cnc2O[C@@H]1CN(C)C(=O)C1CC1 | -29 | nt | 81 | nt | nt | nt | nt
SMILES | Pf Dd2 growth | C diff growth | T cruzi growth-1 | T cruzi growth-2 | T cruzi growth-3 | NIH3T3 tox | NIH3T3 tox 2
C[C@@H]1CCCCO[C@@H](CN(C)C(=O)Nc2ccc(F)cc2)[C@H](C)CN([C@@H](C)CO)C(=O)c2cc(NC(=O)Nc3cccc4ccccc34)ccc2O1 | -7 | -8 | 91 | nt | nt | nt | nt
C/C=C/c1cnc2c(c1)C(=O)N([C@H](C)CO)C[C@H](C)[C@@H](CN(C)C(=O)C1CC1)O2 | 31 | -7 | -74 | nt | nt | nt | nt
COc1ccccc1NC(=O)N[C@@H]1CC[C@@H](CCNS(=O)(=O)c2ccc(C)cc2)O[C@@H]1CO | 19 | -9 | nt | nt | nt | nt | nt
C[C@@H]1CN([C@H](C)CO)C(=O)c2cc(NS(=O)(=O)c3ccc(Cl)cc3)ccc2O[C@@H](C)CCCCO[C@H]1CN(C)C(=O)Nc1ccccc1 | -66 | 1 | ? | 101* | 28 | -44 | -23
C[C@H]1CN([C@@H](C)CO)C(=O)c2cc(C#CCN(C)C)cnc2O[C@@H]1CN(C)Cc1ccc(-c2ccccc2)cc1 | nt | -4 | 108* | 107* | 76 | 19 | 103*
CCCC#Cc1cnc2c(c1)C(=O)N([C@H](C)CO)C[C@H](C)[C@@H](CN(C)S(=O)(=O)c1cccc(OC)c1)O2 | -57 | -2 | 89 | nt | nt | nt | nt
O=C(C[C@@H]1C=C[C@@H](NS(=O)(=O)c2ccccc2)[C@@H](CO)O1)N1CCc2ccccc2C1 | -9 | -4 | 40 | nt | nt | nt | nt
Cc1ccc(-c2ccc([C@H]3[C@@H](CO)N4CCCCN(C(=O)Nc5cccc(F)c5)C[C@@H]34)cc2)cc1 | 21 | 16 | 94 | nt | nt | nt | nt
COc1ccc(CN(C)C[C@@H]2OCCCC[C@@H](C)Oc3ccc(NC(=O)C4CCCCC4)cc3C(=O)N([C@@H](C)CO)C[C@H]2C)cc1 | -54 | nt | 89 | nt | nt | nt | nt
Cn1cnc(S(=O)(=O)N2CCCCN3[C@H](C2)[C@H](c2ccc(C#CC4CCCC4)cc2)[C@@H]3CO)c1 | -17 | -5 | 32 | nt | nt | nt | nt
Cc1noc(C)c1S(=O)(=O)Nc1ccc2c(c1)C(=O)N([C@H](C)CO)C[C@H](C)[C@@H](CN(C)C(=O)NC1CCCCC1)OCCCC[C@H](C)O2 | -12 | 2 | -66 | nt | nt | nt | nt
COc1ccc2c3c(n(C)c2c1)[C@H](CO)NCC31CCN(Cc2ccccc2F)CC1 | ? | 14 | nt | nt | nt | nt | nt
COc1cccc(CNC(=O)[C@@H]2[C@@H](CO)[C@@H]3Cn4c(cccc4=O)[C@H]2N3C(=O)C2CCCC2)c1 | 51 | -3 | nt | nt | nt | nt | nt
